In PubChem BioAssay AID1457 (National Center for Advancing Translational Sciences (NCATS), 2008):
The whole screen tested about 210,000 compounds, of which about 730 (0.35%) were called active. Another 1% or so got no clear call; they are omitted. The list comes from a sample in which actives are over-represented; it also holds similar structures and randomly drawn compounds. Unmarked numbers belong to inactive results. Calls follow the shape of the dose curve; as a rule, active = well fitted inhibition curve with a large enough effect; inconclusive = small, poorly fitted or top-dose-only effect; inactive = no such curve, though single readings can be large or run the other way.

Assay: qHTS Assay for Identifying the Cell-Membrane Permeable IMPase Inhibitors: Potentiation with Lithium;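 also: IP1 builds up when IMPase is blocked and the TR-FRET signal falls; nearly all actives have a fitted effect of over 50% in size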;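 as to activity, negative = IMPase inhibition: plate controls were basal vehicle for no effect and high inhibitor control for full effect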
Details: CHO-M1 cells, IP1 TR-FRET (IP-One), carbachol + lithium; series mostly up to 59.4 µM; activity, negative = IMPase inhibition: at the top concentration
Outline: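 Steps: plate 2000 CHO-M1 cells per well and culture 16–30 h; add compound and lithium; incubate 30 min, 37C; add d2-IP1 tracer and Eu cryptate anti-IP1 antibody in lysis buffer; read after 10 min at room temperature.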
Potency is read from the fitted curve at half-maximal effect.

Row | SMILES | Potency | activity, negative = IMPase inhibition
1 | COCCN1C=C2C(=O)C(C)(OC(=O)C3CCCC3)C(=O)C=C2C=C1c1ccsc1 (stereo unspecified) |  | 0.622%
2 | CCCCC/C=C\C/C=C\CCCCCCCCCC(N)=O |  | 4.61%
3 | COC(=O)CSc1nc(C2CC2)nc2ccccc12 |  | 3.22% [at 38.3 µM]
4 | COc1ccc(CC(N)C(=O)NC2C(O)[C@H](n3cnc4c(N(C)C)ncnc43)O[C@@H]2CO)cc1 (stereo partly specified) |  | 0.536%
5 | C=CC1(C)CC(=O)C2(O)C(C)(O1)C(OC(C)=O)C(O)C1C(C)(C)CCC(O)C12C (stereo unspecified) | inactive | 
6 | N#Cc1cccc(CS(=O)(=O)c2nnnn2-c2cc(C(F)(F)F)cc(C(F)(F)F)c2)c1 |  | 20.7%
7 | O=C(Nc1ccnc(-c2ccncc2)n1)c1cccs1 |  | 5.99%
8 | COCc1cc(C)nc(Nc2cc(C)ccc2C)c1C#N |  | 2.06% [at 38.3 µM]
9 | CN(C)c1nc(-c2cccnc2)nc(-c2ccc(Cl)cc2)c1C#N | 7.94 µM (active) | 
10 | Nc1nc2c(ncn2[C@@H]2O[C@H](COP(=O)(O)OP(=O)(O)OP(=O)(O)O)[C@@H](O)C2O)c(=O)[nH]1 (stereo partly specified) |  | -0.194%
11 | COc1ccc(-c2nc3cnc(Oc4ccccc4)nc3n(Cc3cccs3)c2=O)cc1 | 8.91 µM (active) | 
12 | COc1cccc(Cn2c(=O)c(C)nc3cnc(Oc4ccccc4)nc32)c1 |  | 18.7%
13 | C[C@H]1Cc2c(COc3ccccc3)nc3c(c2CO1)CN(C(=O)Nc1cccc(C#N)c1)CC3 |  | -3.57%
14 | CC(C)C[C@H](NC(=O)[C@H](O)[C@H](N)Cc1ccccc1)C(=O)O |  | -2.42%
15 | O=C1OCCN1C(=O)[C@H]1[C@H](c2ccc(F)cc2)C(c2ccccc2)=NN1c1ccc(Br)cc1 |  | 0.301%
16 | Cc1csc(-c2coc3cc(O[C@@H]4O[C@H](CO)[C@@H](O)[C@@H](O)[C@H]4O)ccc3c2=O)n1 |  | 7.9%
17 | C[C@@H]1C(c2ccc(F)cc2)=NN(c2ccc(Br)cc2)[C@H]1C(=O)N1CCOC1=O |  | 0.815%
18 | OC[C@H]1O[C@@H](n2cnc3c(NC4CCCC4)ncnc32)[C@H](O)[C@H]1O |  | 22.1%
19 | CC1(C)O[C@@H]2C[C@@H]3[C@H]4C[C@@H](F)C5=CC(=O)C=C[C@]5(C)[C@@]4(F)[C@@H](O)C[C@]3(C)[C@]2(C(=O)CO)O1 |  | 0.557%
20 | CCCCC/C=C\CC1OC1CCCCCCCC(=O)O (stereo unspecified) | inactive | 
21 | CCCCCCCC/C=C\CCCCCCCC(=O)NCC(=O)O |  | -4.73%
22 | CC/C=C\C/C=C\C/C=C\C/C=C\C/C=C\C/C=C\CCC(=O)NC(C)C(=O)O (stereo unspecified) |  | 18%

Row | SMILES | Potency | activity, negative = IMPase inhibition
23 | COc1cccc(Cn2c(=O)c(-c3ccccc3)nc3cnc(OC)nc32)c1 |  | 24.5%
24 | COc1cccc(-n2c(=S)[nH]c3c(oc4ccccc43)c2=O)c1 | 12.6 µM (active) | 
25 | C=CC(C1=CC(=O)C=CC1=O)c1ccc(O)cc1 (stereo unspecified) |  | 38.9%
26 | C/C=C(\C)C(=O)OC1C(OC(=O)C2(C)OC2C)c2cc3ccc(=O)oc3cc2OC1(C)C (stereo unspecified) |  | 4.87%
27 | COC(=O)c1ccc(CSc2nc3ccccc3c(=O)n2-c2cccc(OC)c2)o1 |  | 1.82% [at 38.3 µM]
28 | O=C1CN(c2nc(-c3ccccc3)c3cc(Br)ccc3n2)c2ccccc2N1 | 12.6 µM (active) | 
29 | CCOC(=O)c1c(-c2ccc(C)cc2C)csc1NC(=O)CSc1nnnn1C |  | 9.77% [at 38.3 µM]
30 | CCN(CC)CCN1C(=O)C(=O)/C(=C(/O)c2ccccc2)C1c1ccccc1F (stereo unspecified) |  | 5.01% [at 38.3 µM]
31 | C=CCN(CC=C)S(=O)(=O)c1ccc(C(=O)Nc2sc3c(c2C(N)=O)CCCCC3)cc1 | 10 µM (active) | 
32 | CCCCC/C=C\C/C=C\CCCCCCCCCC(=O)NCC(=O)O |  | 3.03%
33 | COC(=O)C(C(=O)OC)C1c2ccccc2C=C(C2CC2)N1C(=O)OC (stereo unspecified) | inactive | 
34 | C[C@H]1Cc2c(-c3ccccc3)nc3c(c2CO1)CN(S(=O)(=O)c1ccc(Cl)c2nonc12)CC3 |  | 7.59%
35 | COc1ccc(/C(O)=C2/C(=O)C(=O)N(c3nc(C)c(C)s3)C2c2ccco2)cc1 (stereo unspecified) | 12.6 µM (active) | 
36 | CCOC(=O)C1=C(C(=O)OCC)C(C(=O)OCC)N(S(=O)(=O)C(F)(F)F)c2ccccc21 (stereo unspecified) |  | 2.92%
37 | O=C(NCc1ccco1)O[C@@H]1C(=O)c2cc(Br)ccc2O[C@H]1c1ccc2c(c1)OCO2 |  | 7.71%
38 | S=c1nccc(-c2cc(Cl)sc2Cl)[nH]1 | 11.2 µM (active) | 
39 | CN(c1nc2ccccc2n2c(-c3ccco3)nnc12)S(=O)(=O)c1ccccc1 | 7.94 µM (active) | 
40 | CC1=C(/C=C/C(C)=C/C=C/C(C)=C/C=C/C=C(C)/C=C/C=C(C)/C=C/C(=O)[C@]2(C)C[C@@H](O)CC2(C)C)C(C)(C)C[C@H](O)C1 |  | -2.06%
41 | CC1Cc2cc(/C(O)=C3\C(=O)C(=O)N(CCN4CCOCC4)C3c3ccccc3F)ccc2O1 (stereo unspecified) | 10 µM (active) | 
42 | COc1ccc(-c2c(C)cc3oc(=O)cc(-c4ccccc4)c3c2C)cc1OC |  | 16.6%
43 | O=C(CSc1nc2c(cnn2-c2ccc(F)cc2)c(=O)[nH]1)N1CCCCCC1 |  | 1.02%
44 | S=C(NCCCc1cnc[nH]1)NCCCN(Cc1ccc(Cl)c(Cl)c1)c1ccc(Br)cn1 |  | 2.14%

Row | SMILES | Potency | activity, negative = IMPase inhibition
45 | COC(=O)N1C(/C=C/C=C/c2ccc(OC)cc2)=Cc2ccccc2C1CC(C)=O (stereo unspecified) |  | 5.89%
46 | COC/C=C/C1=CC2=CC(=O)C(C)(OC(=O)CCC(=O)OC)C(=O)C2=CO1 (stereo unspecified) |  | 0.633%
47 | CSc1ccc(C#N)cc1NC(=O)c1cccc(Cl)c1 |  | -4.13% [at 38.3 µM]
48 | COc1ccc(-c2nc3c(c4c2C[C@H](c2ccccc2)OC4)CN(C(=O)C2CC2)CC3)c(C)c1 |  | 2.22%
49 | COC(=O)c1sc2[nH]c(=S)n(N)c(=O)c2c1C | 10 µM (active) | 
50 | CCc1ccc(NC2Nc3cc(C)nn3S2)cc1 (stereo unspecified) |  | -0.821%
51 | O=C1OCCN1C(=O)[C@H]1[C@H](c2ccccc2)C(c2ccc(F)cc2)=NN1c1ccccc1 |  | -13.4%
52 | CC(=O)/C(C)=N/O |  | -3.22%
53 | C=CC1=C2C=C(C3CC3)N(C(CO)CO)C=C2C(=O)C(C)(OC(=O)c2ccco2)C1=O (stereo unspecified) |  | 3.61%
54 | C=C/C1=C/Cc2ccccc2[C@H](C[N+](=O)[O-])C(C(=O)OC)(C(=O)OC)C1 |  | 17.6%
55 | CCN1C(=O)N[C@@H](c2ccccc2)[C@H](C(C)=O)[C@H]1C |  | 10.4%
56 | Cc1c(Cc2ccccc2)c(=O)oc2cc(OCC(N)=O)ccc12 |  | -7.11%
57 | CC(=O)CC(c1ccccc1)C1C(=O)Oc2ccccc2C1=O (stereo unspecified) |  | 0.184%
58 | C=CCC(C)(O)c1ccco1 (stereo unspecified) |  | 12.8%
59 | CC(C)c1cnc(NC(=O)Cc2ccccc2)s1 |  | -1.45%
60 | COc1cccc([C@@H]2Oc3ccc(Br)cc3C(=O)[C@H]2OC(=O)NCc2ccc3c(c2)OCO3)c1 |  | 9.58%
61 | CC(=O)c1cc(NC(=O)c2ccccc2)c(=O)oc1/C=C/N(C)C |  | 17.6% [at 38.3 µM]
62 | CCCCCCCC/C=C\CCCCCCCC(=O)OC[C@H](CO)OC(C)=O | inactive | 
63 | Cc1nnc(NC(=O)CSc2nc(C3CCCCC3)nc3ccccc23)s1 | 6.31 µM (active) | 
64 | COCc1cc(C)nc(SCC(=O)Nc2cccc(C)c2)c1C#N | 22.4 µM (active) | 
65 | COc1cccc(C2/C(=C(/O)c3ccncc3)C(=O)C(=O)N2CCCN(C)C)c1 (stereo unspecified) |  | 2.53% [at 38.3 µM]
66 | CC(=O)OC1C([N+]2(C)CCCCC2)C[C@H]2C3CC[C@H]4C[C@H](OC(C)=O)C([N+]5(C)CCCCC5)CC4(C)C3CCC12C (stereo partly specified) |  | 27.8%
